Results on 21 compounds are retold here after PubChem BioAssay.

Records with an inconclusive call do not appear. Active and inactive are the calls of the source. Unless noted, the rule behind the calls is not given here.

The subject of experiment [1] is Aerobactin synthetase IucA (Klebsiella pneumoniae). The experiment is described as follows: IucA aerobactin synthetase inhibitors, biochemical, Tocris library, absorbance (AID 1345561).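 Note: 100% = enzyme without compound and 0% = no enzyme.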 The note with it: purified IucA enzyme assay, absorbance (OD) read-out; stronger effect = lower value;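 tested at 8 µM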.
Experiment [2] can be described thus: sensitizers of A549 cells to miR-34 induction, primary screen, imaging, A549 dox-inducible miR-34, nuclei and caspase counts (AID 1347080;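 active = compounds whose cell count with miR-34 switched on is under 0.7 times the count with it off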). The note with it: A549 miR-34 inducible, Hoechst nuclei count, 48 h.
Experiment [3] is described as follows: viability rescue of complex I mutant cybrids, primary screen, cell-based, galactose medium, ATP luminescence (AID 1645843;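 active = z-score of at least 1.8 in each of two replicates, scored against plate mean and spread of sample wells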;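 note: positive z means more ATP and so rescue of galactose-driven cybrid death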). The note with it: complex I mutant cybrid cells, 72 h, stronger effect = higher value.
A short description of experiment [4]: circadian clock period modulators, cell-based, LOPAC library, luminescence reporter (AID 2774).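 Note: values are relative to mean of DMSO wells on each plate.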 Particulars: circadian reporter cells, at 7 µM, actives lie on both sides.
A short description of experiment [5]: liver-stage malaria parasite growth inhibition, primary screen, cell-based, HepG2, luciferase luminescence, HepG2 viability (AID 624349; in the data active = parasite load remaining mostly below about 12%, no sharp cut-off; inactive = mostly above about 10%;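 note: 100% = mean of DMSO negative control wells on the same plate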). The note with it: P. berghei liver stage in HepG2, luciferase luminescence, concentration not given here; parasite load remaining: stronger effect = lower value; viability: measured here: HepG2 viability without parasites.
Experiment [6] in a line: growth inhibition of DIPG glioma cells, dose response, cell-based, SU-DIPG-XVII, MIPE5.0, CellTiter-Glo, qHTS (AID 1347060; cut-off not given, nearly all actives have AC50 up to about 26 µM;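 note: cells exposed to compound for 48 hours before viability readout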). Particulars: SU-DIPG-XVII viability, CellTiter-Glo ATP luminescence. In general terms: In ATP-based viability assays light output follows the ATP content of the culture.
Experiment [7] in a line: growth inhibition of DIPG glioma cells, dose response, cell-based, SU-DIPG-XIII, MIPE4.0, CellTiter-Glo, qHTS (AID 1347061; cut-off not given, nearly all actives have AC50 up to about 37 µM;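 note: cells exposed to compound for 48 hours before readout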). Particulars: SU-DIPG-XIII viability, CellTiter-Glo ATP luminescence.
Experiment [8] in a line: growth inhibition of DIPG glioma cells, dose response, cell-based, JHH-DIPG-1, MIPE4.0, CellTiter-Glo, qHTS (AID 1347062; cut-off not given, nearly all actives have AC50 up to about 27 µM;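 note: cells exposed to compound for two days before readout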). Particulars: JHH-DIPG-1 viability, CellTiter-Glo ATP luminescence.
The nature of experiment [9]: growth inhibition of DIPG glioma cells, dose response, cell-based, SU-DIPG-IV, MIPE4.0, CellTiter-Glo, qHTS (AID 1347063; cut-off not given, nearly all actives have AC50 up to about 30 µM;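 note: compound exposure lasted 48 hours before the viability readout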). Particulars: SU-DIPG-IV viability, CellTiter-Glo ATP luminescence.
The nature of experiment [10]: growth inhibition of DIPG glioma cells, dose response, cell-based, SU-DIPG-XIII, MIPE5.0, CellTiter-Glo, qHTS (AID 1347064; cut-off not given, nearly all actives have AC50 up to about 23 µM;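 note: cells exposed to compound for 48 hours before the viability read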). Particulars: SU-DIPG-XIII viability, CellTiter-Glo ATP luminescence.
Experiment [11] can be described thus: viability loss in pontine glioma line – cell-based, SU-DIPG-XXV, MIPE5.0, CellTiter-Glo, qHTS, dose response (AID 1347065; cut-off not given, nearly all actives have AC50 up to about 26 µM;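 note: cells exposed to compound for 48 hours before ATP readout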). Particulars: CellTiter-Glo ATP luminescence.
Experiment [12] in a line: SU-DIPG-VI glioma cell viability, MIPE4.0 library, CellTiter-Glo luminescence, qHTS (AID 1347066; cut-off not given, nearly all actives have AC50 up to about 30 µM;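 note: cells exposed to compound for 48 hours before readout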). Particulars: CellTiter-Glo ATP luminescence.
Setting [13] is: stronger effect = lower value, cell number ratio, induced over uninduced.
Where [14] appears, read: measured here: relative caspase fold change +Dox/-Dox.
The mark [15] stands for this setting: measured here: total cells with miR-34 induction, stronger effect = lower value.
Setting [16] is: measured here: total cells without miR-34 induction.

In general, remaining activity refers to the signal under treatment as a percentage of the control signal. What is called viability is a read-out of living cells in per cent, often relative to untreated cells. Broadly, the AC50 is the midpoint of the concentration-response curve, whichever way the signal moves.

In the case of `N#C/C(=C\c1ccc(O)c(O)c1)C(N)=O`, in [1], the remaining activity was 122% (inactive). Further, the fold change in experiment [2] (setting [13]) was 0.887 (inactive); in [2] (setting [14]), 1.74. Further, the cell count in [2] (setting [15]) was determined as 9080; in experiment [2] (setting [16]), 10200. For the same compound, in [3], the z-score was -0.47 (inactive).

For the compound `COc1ccc(S(=O)(=O)N2c3ccc(Cl)cc3[C@](O)(c3ccccc3Cl)[C@@H]2C(=O)N2CCC[C@H]2C(N)=O)cc1OC`, in [1], the remaining activity was 97.7% (inactive). The figures for the fold change in experiment [2] (setting [13]) and in experiment [2] (setting [14]) were 0.908 (inactive) and 1.22, respectively. For the same compound, the results for the cell count in experiment [2] (setting [15]) and in experiment [2] (setting [16]) were 8610 and 9480, respectively. Moreover, the z-score in [3] was 0.855 (inactive).

In the case of `CC1(C)CCC(C)(C)c2cc(C3(c4ccc(C(=O)O)cc4)OCCO3)ccc21`, the remaining activity in [1] is 106% (inactive). Further, the fold change in experiment [2] (setting [13]) is 0.895 (inactive); in [2] (setting [14]) it was 2.19. For the same compound, the values for the cell count in [2] (setting [15]) and in [2] (setting [16]) were 8580 and 9580, respectively. Moreover, in experiment [3], the z-score is 0.95 (inactive).

In the case of `Cc1cccc(C)c1NC(=O)C[N+](C)(C)C`, the period change in [4] is 0.05 h (inactive). Besides, in experiment [1], the remaining activity was 109% (inactive). In addition, the fold change in [2] (setting [13]) is 1 (inactive); in experiment [2] (setting [14]), 0.946. Moreover, the cell count was 9170 in experiment [2] (setting [15]) and 9160 in experiment [2] (setting [16]). In addition, the z-score in [3] was -0.035 (inactive).

As for `Nc1ncnc2c1nc(Br)n2[C@@H]1O[C@@H]2COP(=O)(O)O[C@H]2[C@H]1O`, the remaining activity in [1] is 114% (inactive). The results for the fold change in experiment [2] (setting [13]) and in experiment [2] (setting [14]) were 0.96 (inactive) and 0.834, respectively. In addition, the cell count in experiment [2] (setting [15]) is 8030; in [2] (setting [16]), 8360. For the same compound, the z-score in [3] is -0.015 (inactive).

Turning to `O=C(OCCN1CCCCC1)c1c[nH]c2ccccc12`, the period change in experiment [4] was -0.005 h (inactive). Further, in [1], the remaining activity is 82.2% (inactive). The fold change was 0.911 (inactive) in experiment [2] (setting [13]) and 0.811 in experiment [2] (setting [14]). Also, the cell count in experiment [2] (setting [15]) came to 9250; in experiment [2] (setting [16]), 10200. Further, in experiment [3], the z-score was 0.69 (inactive).

Consider `COC(=O)/C=C/c1cc(O)ccc1O`, for which the remaining activity in experiment [1] was 98.4% (inactive). Besides, the fold change in [2] (setting [13]) is 0.869 (inactive); in experiment [2] (setting [14]) it was 0.871. The cell count in experiment [2] (setting [15]) came to 8110; in [2] (setting [16]), 9340. Also, the z-score in [3] is -1.21 (inactive).

Regarding `CC[N+](C)(CC)CC(=O)Nc1c(C)cccc1C`, the remaining activity in [1] is 109% (inactive). In addition, the fold change in experiment [2] (setting [13]) is 0.963 (inactive); in experiment [2] (setting [14]) it was 0.801. In addition, the cell count was found to be 8930 in experiment [2] (setting [15]) and 9270 in experiment [2] (setting [16]). Also, the z-score in experiment [3] was 0.265 (inactive).

Take `COc1ccc2[nH]c(I)c(CCNC(C)=O)c2c1`: the period change in experiment [4] is -0.075 h (inactive). The remaining activity in experiment [1] was 98.4% (inactive). For the same compound, the fold change in experiment [2] (setting [13]) is 0.928 (inactive); in experiment [2] (setting [14]), 0.922. Further, the cell count in [2] (setting [15]) turned out to be 8770; in experiment [2] (setting [16]), 9460. For the same compound, the z-score in experiment [3] is 0.09 (inactive).

As to `Cc1c(CC(C)(C)C(=O)O)n(Cc2ccc(Cl)cc2)c2ccc(F)cc12`, the period change in experiment [4] is -0.04 h (inactive). Further, the remaining activity in experiment [1] was 112% (inactive). Besides, the fold change in experiment [2] (setting [13]) was 0.952 (inactive); in [2] (setting [14]), 0.72. Also, the cell count in experiment [2] (setting [15]) worked out at 8220; in experiment [2] (setting [16]) it was 8630. Also, the z-score in experiment [3] is 0.1 (inactive).

As to `CN1C[C@H]2c3ccccc3Oc3ccc(Cl)cc3[C@@H]2C1` (racemic), the remaining activity in [1] was 109% (inactive). Also, the values for the fold change in experiment [2] (setting [13]) and in experiment [2] (setting [14]) were 0.868 (inactive) and 2.03, respectively. The cell count in experiment [2] (setting [15]) was determined as 5560; in [2] (setting [16]), 6410. In addition, the z-score in experiment [3] was -0.745 (inactive).

`COc1cc2c(cc1OC)-c1cc3nc4ccccc4nc3n1C(C)(C)C2`: the remaining activity in [1] is 119% (inactive). The values for the fold change in experiment [2] (setting [13]) and in experiment [2] (setting [14]) were 1.11 (inactive) and 0.782, respectively. For the same compound, the figures for the cell count in experiment [2] (setting [15]) and in [2] (setting [16]) were 4000 and 3590, respectively. Further, the z-score in experiment [3] was -0.79 (inactive).

As for `CC(C)[C@H](CO)Nc1nc(Nc2cc(N)cc(Cl)c2)c2ncn(C(C)C)c2n1`, the parasite load remaining in [5] was 38.5% (inactive). Besides, in [5], the viability turned out to be 101%. Moreover, the remaining activity in experiment [1] is 103% (inactive). Besides, the fold change in experiment [2] (setting [13]) was 1.06 (inactive); in experiment [2] (setting [14]), 1.14. Besides, the cell count in [2] (setting [15]) stood at 1230; in experiment [2] (setting [16]), 1160. Moreover, the z-score in experiment [3] was -0.555 (inactive).

For `NC(C(=O)O)c1nn[nH]n1` (centres undefined), the remaining activity in [1] is 102% (inactive). Moreover, the fold change in [2] (setting [13]) was 1.01 (inactive); in experiment [2] (setting [14]) it was 0.805. In addition, the cell count came out at 9500 in [2] (setting [15]) and 9360 in [2] (setting [16]). Moreover, the z-score in experiment [3] was -0.46 (inactive).

As for `COc1ccc(Nc2ncnc3ccc(OC)cc23)cc1`, the remaining activity in [1] is 108% (inactive). Also, the fold change in [2] (setting [13]) is 0.902 (inactive); in experiment [2] (setting [14]), 1.09. Also, the cell count came to 6910 in experiment [2] (setting [15]) and 7660 in experiment [2] (setting [16]). The z-score in experiment [3] was -0.345 (inactive).

In the case of `Cc1ccc(NC2=CC(=O)c3sc(C)nc3C2=O)cc1`, the parasite load remaining in experiment [5] was 21% (inactive). Besides, the viability in [5] turned out to be 105%. In addition, the remaining activity in experiment [1] was 117% (inactive). The fold change in experiment [2] (setting [13]) was 0.814 (inactive); in experiment [2] (setting [14]) it was 0.845. The cell count in experiment [2] (setting [15]) amounted to 1060; in experiment [2] (setting [16]), 1300. Besides, in experiment [3], the z-score is -0.705 (inactive).

With `N#C/C(=C\c1ccc(O)c(O)c1)C(=O)NCCCc1ccccc1`, the period change in [4] is 0.005 h (inactive). For the same compound, the remaining activity in [1] is 98.4% (inactive). The values for the fold change in experiment [2] (setting [13]) and in experiment [2] (setting [14]) were 0.871 (inactive) and 1.07, respectively. In addition, the cell count worked out at 7250 in [2] (setting [15]) and 8330 in experiment [2] (setting [16]). Besides, the z-score in [3] is -0.64 (inactive).

Regarding `COc1cc2c(cc1C(F)(F)F)N(C(=O)Nc1cc(F)cc(-c3cccnc3)c1)CC2`, the period change in experiment [4] was 0.195 h (inactive). In addition, in experiment [1], the remaining activity was 97.1% (inactive). Moreover, the fold change in [2] (setting [13]) was 0.848 (inactive); in experiment [2] (setting [14]), 0.948. In addition, the cell count stood at 5790 in [2] (setting [15]) and 6820 in experiment [2] (setting [16]). For the same compound, the z-score in experiment [3] was -0.61 (inactive).

As to `CN=C1C=C2C(=NC=NC2=Nc2cccc(Br)c2)C=N1`, in experiment [1], the remaining activity is 82.7% (inactive). In addition, the fold change was 0.699 (active) in experiment [2] (setting [13]) and 1.7 in [2] (setting [14]). Also, the cell count was found to be 942 in experiment [2] (setting [15]) and 1350 in experiment [2] (setting [16]). Also, the z-score in experiment [3] was -0.675 (inactive).

`COc1cc2ncnc(Nc3ccc(Oc4ccccc4)cc3)c2cc1OC`: the parasite load remaining in experiment [5] is 30.7% (inactive). Moreover, the viability in experiment [5] came to 67.6%. For the same compound, the remaining activity in experiment [1] was 104% (inactive). Also, the fold change was 0.963 (inactive) in experiment [2] (setting [13]) and 1.11 in experiment [2] (setting [14]). The values for the cell count in [2] (setting [15]) and in experiment [2] (setting [16]) were 8700 and 9040, respectively. Also, in experiment [3], the z-score is 0.48 (inactive).

For `COc1ccc(Nc2cc(-c3cnc(N)nc3)nc(N3CCOCC3)n2)cn1`, the AC50 is 2.95 µM (active) in [6]; 18.7 µM (active) in experiment [7]; 5.9 µM (active) in experiment [8]; 4.69 µM (active) in experiment [9]; 1.66 µM (active) in [10]; 1.32 µM (active) in experiment [11]. Moreover, the AC50 in [12] is 4.18 µM (active).
